Only some compounds are listed: those with a hit (about 21% of all), similar ones and a draw of the others.
MRP resist rev – compounds reversing MRP-mediated drug resistance. AID 602. differential viability (reversal), % at 10 µM. H69AR cells + 2 uM doxorubicin, CellTiter-Glo, 72 h. 85,000 compounds, 0.04% hits;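 active = viability drop by adding the cancer drug above about 55%, with treated viability meeting a 40% cutoff, limit read from the data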;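 note: viability without doxorubicin minus viability with 2 µM doxorubicin for each compound; larger differential means the compound sensitizes cells more to doxorubicin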
CYP2C9 inhib – blocks human cytochrome P450 2C9. P11712. 96,000 compounds, 20% hits. CYP2C9 Supersomes, luciferin-H conversion, luminescence. inhibition, % at 5 µM;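 active = blocking of liver enzyme CYP2C9 beyond about 50% at 5 µM, limit read from the data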
CYP2C19 inh – human CYP2C19 inhibition. 96,000 compounds, 21% hits. CYP2C19 Supersomes, luciferin-H EGE luminescence, 30 min. inhibition, % at 5 µM;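 active = CYP2C19 inhibition above a set limit at 5 µM in the primary screen, cut at about 50% in these data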;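 note: plate controls were negative control wells for no effect and 2.5 mM tranylcypromine positive control for full effect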
Target sequence (P33261 whole entry, looked up): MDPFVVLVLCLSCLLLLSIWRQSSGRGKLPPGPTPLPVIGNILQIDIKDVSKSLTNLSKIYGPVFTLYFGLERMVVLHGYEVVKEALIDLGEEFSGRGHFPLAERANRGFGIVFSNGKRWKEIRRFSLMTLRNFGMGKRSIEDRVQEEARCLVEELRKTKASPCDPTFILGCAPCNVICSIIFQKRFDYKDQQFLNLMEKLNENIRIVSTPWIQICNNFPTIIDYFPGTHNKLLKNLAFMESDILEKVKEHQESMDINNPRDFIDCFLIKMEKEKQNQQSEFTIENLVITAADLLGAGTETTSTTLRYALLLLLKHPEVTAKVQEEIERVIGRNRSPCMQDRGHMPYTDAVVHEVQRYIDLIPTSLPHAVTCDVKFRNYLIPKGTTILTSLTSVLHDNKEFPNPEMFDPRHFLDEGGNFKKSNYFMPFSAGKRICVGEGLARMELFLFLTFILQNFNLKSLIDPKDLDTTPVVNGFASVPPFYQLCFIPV
CYP2C19 act – cytochrome P450 2C19 (human) activation; recombinant CYP2C19, luciferin-H EGE luminescence; hits give high values; 0 = fully inhibited enzyme, 1 = untreated enzyme; activation factor at 5 µM; 96,000 tested, under 10 active;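 active = activation factor of at least 2 at 5 µM in the primary screen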;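 note: 0 = wells with 2.5 mM tranylcypromine and 1 = vehicle-only wells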
CYP2C9 act – activators of human CYP2C9. 96,000 compounds, 1.4% hits. recombinant CYP2C9, luciferin-H conversion, luminescence; hits give high values; factor 1 = untreated enzyme, 0 = blocked. activation factor at 5 µM. P11712;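 active = activation factor of 2 or more for CYP2C9 at a 5 µM dose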;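 note: 0 = sulfaphenazole-blocked wells and 1 = vehicle-only wells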
MRP1 act – activates MRP-1 | H69AR cells + doxorubicin, viability rescue, CellTiter-Glo | viability increase, % at 10 µM | 140,000 compounds, 0.61% hits | AID 799;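 active = viability gain under doxorubicin at or above a set limit, the compound median plus 3 SD, cut at about 4.7% in these data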;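 note: MRP-1 overexpressing cells given doxorubicin 25 µM after compound pretreatment; 18-22 h compound pretreatment then 72 h with doxorubicin before readout; 0% = doxorubicin-only wells and 100% = vehicle-treated cells without doxorubicin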
* hit, by the source's call; · = not tested or not shown.

SMILES | MRP resist rev | CYP2C9 inhib | CYP2C19 inh | CYP2C19 act | CYP2C9 act | MRP1 act
CCO/C(C)=N/n1c2nc3ccccc3nc2c2c(=O)n(Cc3ccccc3Cl)c(C)nc21 | 1.5 | 53.1* | 23.4 | 0.8 | 0.5 | -0.3
CCOC(=O)C1CN(S(=O)(=O)c2cccc(C(F)(F)F)c2)c2cc(CC(=O)OC)ccc2O1 (stereo unspecified) | · | 59.9* | 78.7* | 0.2 | 0.4 | -1.9
COc1ccc(CCNC(=O)CSc2nnc(-c3ccccc3)o2)cc1OC | -1.4 | 45.7 | 80.7* | 0.2 | 0.5 | ·
COC(=O)c1ccccc1NC(=O)CN1CCN(C23CC4CC(CC(C4)C2)C3)CC1 | 33.3 | 53.3* | 33.4 | 0.7 | 0.5 | -3.0
c1ccc(Cn2nnnc2C(c2ccncc2)N2CCOCC2)cc1 (stereo unspecified) | 4.6 | 21.8 | 37.2 | 0.6 | 0.8 | -1.9
COc1ccc(-n2c(C)cc(C=O)c2C)cc1Cl | 7.5 | 16.0 | 59.1* | 0.4 | 0.8 | -2.5
Cc1nnn(C23CC4CC(CC(C(=O)NN)(C4)C2)C3)n1 | · | · | · | · | · | 0.3
O=C1Nc2ccccc2C1(O)Cc1ccncc1 (stereo unspecified) | -9.9 | -9.4 | 35.2 | 0.6 | 1.1 | 0.2
Cc1ccccc1OC(=O)CCC(=O)OCCCC(F)(F)C(F)(F)F | 5.2 | 41.0 | 54.3* | 0.5 | 0.6 | -2.3
CSc1nc(N2CCOCC2)c2c3c(sc2n1)CCCC3 | -26.2 | 47.9 | 8.6 | 0.9 | 0.5 | -1.2
Cc1ccc(N(CCCCN2C(=O)c3ccccc3C2=O)C(=O)c2cccs2)cc1 | · | 66.0* | 61.2* | 0.4 | 0.3 | -0.6
CCn1cnc2sc(C(=O)N3CCN(Cc4ccc5c(c4)OCO5)CC3)c(C)c2c1=O | -7.9 | 75.3* | 85.2* | 0.1 | 0.2 | -2.7
O=C(Nc1cccc2ncccc12)c1ccc(-c2ccc(Br)cc2)o1 | · | 7.4 | 12.6 | 0.9 | 0.9 | -2.1
CCCCCCn1c(-c2ccco2)nc2oc3cc(OC)ccc3c(=O)c2c1=O | · | 90.2* | 93.2* | 0.1 | 0.1 | -3.2
COCCN1Cc2cccc(C(=O)N3CCN(c4cc(C)ccc4C)CC3)c2C1=O | 20.5 | 70.6* | 74.6* | 0.3 | 0.3 | 0.0
CCOC(=O)Cn1c(=S)[nH]c2c(oc3ccc(Cl)cc32)c1=O | 2.4 | 75.5* | -1.6 | 1 | 0.2 | -1.7
O=C(c1ccc(CS(=O)(=O)c2ccc(Br)cc2)o1)N1CCCC1 | 15.1 | 30.9 | 26.1 | 0.7 | 0.7 | -0.2
Fc1ccc(Nc2nc(Oc3ccccc3F)nc(N3CCCC3)n2)cc1 | 18.2 | 39.3 | -19.0 | 1.2 | 0.6 | 1.9
Cn1c(SCC(=O)NC2CC2)nnc1-c1cccc(NC(=O)c2ccccc2F)c1 | 5.1 | 10.4 | 24.4 | 0.8 | 0.9 | -3.2
NS(=O)(=O)c1ccc(Nc2nc(-c3ccc(O)cc3)cs2)cc1 | 8.9 | 86.5* | 36.2 | 0.6 | 0.1 | -1.7
Cc1c(NC(=O)CC2CC(C)OC2=O)c(=O)n(-c2ccccc2)n1C (stereo unspecified) | -3.2 | · | · | · | · | ·
COC(=O)C1=C(C)N(Cc2ccc(C)cc2)C(=O)/C1=C\c1ccc(O)c(OC)c1 | · | 92.3* | 51.5* | 0.5 | 0.1 | -5.5
CC1CCCC(C)N1c1nnc(NC(=O)Cn2c(=O)oc3ccccc32)s1 (stereo unspecified) | 10.6 | 11.9 | -0.5 | 1 | 0.9 | -0.9
Cc1nc2ccc(N)cc2c(=O)n1Cc1ccc(Cl)cc1 | 26.6 | 84.5* | 98.7* | 0 | 0.2 | 0.1
CCOC(=O)c1ccc(NC(=O)C(=O)NCC2CCCO2)cc1 (stereo unspecified) | · | 15.6 | 18.2 | 0.8 | 0.8 | -1.6
SMILES | MRP resist rev | CYP2C9 inhib | CYP2C19 inh | CYP2C19 act | CYP2C9 act | MRP1 act
Cc1cc(=O)oc2cc(OC(=O)CCCCCN3C(=O)c4ccccc4C3=O)ccc12 | · | · | · | · | · | -1.5
C=CCn1c(C(C)NC(=O)COC)nc2ccccc21 (stereo unspecified) | 12.9 | 16.0 | 10.5 | 0.9 | 0.8 | 0.1
CCCn1nc2cc(C(=O)NCCc3ccc(C)cc3)ccc2c1OCC | · | 25.5 | 18.5 | 0.8 | 0.7 | -0.1
Cc1ccc2oc(=O)n(Cc3ccccc3OC(C)C)c2c1 | · | 85.4* | 85.5* | 0.1 | 0.1 | -1.4
CC(=O)NC(CCS(C)(=O)=O)C(=O)Nc1ccc(C)c(F)c1 (stereo unspecified) | -7.0 | -19.1 | -6.2 | 1.1 | 1.2 | -3.0
O=C(Nc1ccccc1)N(C1=NCCCCS1)c1cccc2ccccc12 | 7.9 | 20.2 | 61.3* | 0.4 | 0.8 | -1.5
O=S(=O)(NCCc1ccccc1F)c1cccc(S(=O)(=O)N2CCOCC2)c1 | 16.6 | 61.6* | 88.4* | 0.1 | 0.4 | -1.3
COc1ccc(-c2nnc(SCC(=O)c3ccc[nH]3)o2)cc1 | · | -26.1 | 3.5 | 1 | 1.3 | -1.0

Screens (PubChem BioAssay)
